According to PubChem BioAssay (NCATS):
Values joined by “and” are separate entries in the source; they are usually repeats but may differ in a detail not shown here. Equal values may be shown once. Records with an inconclusive call do not appear. Some compounds were tested as several samples or in several runs, with calls that do not always agree. Active and inactive are the calls of the source. Calls come from the whole dose curve; as a rule, active = well fitted cell-killing curve with a large enough effect; inconclusive = small, poorly fitted or top-dose-only effect, or effect the other way; inactive = no such curve, though single readings can be large or run the other way.

Experiment: Viability qHTS for spleen associated tyrosine kinase inhibitor (SYKi) naive MV4-11 cells (AID 1963823); note: nearly all actives have a fitted effect of over 40% in size
Conditions: MV4-11 AML viability, CellTiter-Glo luminescence, 72 h; series mostly up to 45 µM; viability (% of control): at the top concentration
How it was run: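 Compounds were dispensed acoustically onto plates, MV4-11 cells (SYKi-naive) added at 500 per well, and plates incubated 72 hr at 37 C. CellTiter-Glo was added and luminescence measured after 10 min.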
Potency is the fitted concentration of half-maximal effect.

| Structure (SMILES) | viability (% of control) | Potency |
| --- | --- | --- |
| CN1CCN(C(=O)O[C@H]2c3nccnc3C(=O)N2c2ccc(Cl)cn2)CC1 | 67.9% (inactive) | – |
| Cc1sc2c(c1C)C(c1ccc(Cl)cc1)=NC(CC(=O)Nc1ccc(O)cc1)c1nnc(C)n1-2 (stereo not given) | – | 0.148 µM (active) |
| c1ccc([C@@H]2C[C@H]2NC2CCNCC2)cc1 | 1.98% (inactive) | – |
| CN=C(NS(=O)(=O)c1ccc(Cl)cc1)N1C[C@H](c2ccccc2)C(c2ccc(Cl)cc2)=N1 | – | 20.6 µM (active) |
| CN1C(=O)C(Cc2ccc3ccccc3c2)N=C(c2ccc(O)cc2)c2cc(Cl)ccc21 (stereo not given) | – | 20.6 µM (active) |
| Cc1c(Cl)cccc1S(=O)(=O)Nc1nc(CC(=O)N2CCN(C)CC2)cs1 | 63.5% (inactive) | – |
| COc1ccsc1CNCC[C@@]1(c2ccccn2)CCOC2(CCCC2)C1 | 103% (inactive) | – |
| C#CCN(C)[C@H](C)Cc1ccccc1 | – | inactive |
| Cn1c(CCCC(=O)O)nc2cc(N(CCCl)CCCl)ccc21 | – | inactive and 11.8 µM (active) |
| c1cncc(OC[C@@H]2CCN2)c1 | 45.9% (inactive) | – |
| CCCC(C)(COC(N)=O)COC(=O)NC(C)C (stereo not given) | 91% (inactive) | – |
| O=C(Oc1ccc([N+](=O)[O-])cc1)N1CCN(Cc2cccc(Oc3ccccc3)c2)CC1 | – | 16.4 µM (active) |
| CNC(=O)NC(O)C(Cl)(Cl)Cl (stereo not given) | 60.8% (inactive) | – |
| CC(N)Cc1c[nH]c2ccccc12 (stereo not given) | 50.7% (inactive) | – |

Experiment: Viability qHTS for spleen associated tyrosine kinase inhibitor (SYKi) drug resistant MV4-11 cells (AID 1963824); note: nearly all actives have a fitted effect of over 35% in size
Conditions: SYKi-resistant MV4-11 viability, CellTiter-Glo, 72 h; series mostly up to 45 µM; viability, % of control: at the top concentration
How it was run: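 SYK-inhibitor-resistant MV4-11 AML cells were seeded at 500 per well onto compound and cultured 72 hours (37 °C, 5% CO2). CellTiter-Glo was then added, and after 10 min at room temperature, luminescence gave viability.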

| Structure (SMILES) | viability, % of control | Potency |
| --- | --- | --- |
| CN1CCN(C(=O)O[C@H]2c3nccnc3C(=O)N2c2ccc(Cl)cn2)CC1 | 70.7% (inactive) | – |
| Cc1sc2c(c1C)C(c1ccc(Cl)cc1)=NC(CC(=O)Nc1ccc(O)cc1)c1nnc(C)n1-2 (stereo not given) | – | 0.105 µM (active) |
| Cc1c(Cl)cccc1S(=O)(=O)Nc1nc(CC(=O)N2CCN(C)CC2)cs1 | 81.1% (inactive) | – |
| COc1ccsc1CNCC[C@@]1(c2ccccn2)CCOC2(CCCC2)C1 | 93.6% (inactive) | – |
| C#CCN(C)[C@H](C)Cc1ccccc1 | – | inactive |
| Cn1c(CCCC(=O)O)nc2cc(N(CCCl)CCCl)ccc21 | – | inactive and 11.8 µM (active) |
| c1cncc(OC[C@@H]2CCN2)c1 | 53.5% (inactive) | – |
| CCCC(C)(COC(N)=O)COC(=O)NC(C)C (stereo not given) | 78.8% (inactive) | – |
| O=C(Oc1ccc([N+](=O)[O-])cc1)N1CCN(Cc2cccc(Oc3ccccc3)c2)CC1 | – | 13.2 µM (active) |
| CNC(=O)NC(O)C(Cl)(Cl)Cl (stereo not given) | 86.5% (inactive) | – |
| CC(N)Cc1c[nH]c2ccccc12 (stereo not given) | 75.2% (inactive) | – |
